# The supplement of paper PMC4962491
# Several values for one entry are separate records, joined by “and”; a condition that tells them apart may be missing. Equal entries are not always repeated. ± gives the standard deviation of the averaged measurements. In all, about 1,600 compounds were measured (“mitochondrial oxygen consumption rate normalised to cell number, Z score over the library”: median about 0.065, lowest 2% from about -2.2 on). This is one part of a sample in which the lowest values are shown more often than they occur.
# System: FaDu
# Assay: mitochondrial oxygen consumption rate normalised to cell number, Z score over the library; higher = higher oxygen consumption (negative = OCR reduction)
# Conditions: treatment time 24 h; assay medium: 5 mM galactose, 5 mM pyruvate, 4 mM glutamine; 10 µM
# Description: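 Primary screen: FaDu cells were incubated 24 h with Pharmakon 1600 / TDI oncology set compounds at 2 or 10 uM. Mitochondrial-specific OCR (basal minus 2 uM antimycin A) was measured on a Seahorse XF96 in assay medium with 5 mM galactose, 5 mM pyruvate and 4 mM glutamine, then corrected for Hoechst cell number and expressed as a Z score […]. Compounds that cut cell number by >66% were excluded. Two repeats.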
row,SMILES,mitochondrial oxygen consumption rate normalised
1,Oc1ccc2ccccc2c1 [beta-NAPHTHOL],0.778 ± 0.095
2,C/C=C(/C)C(=O)O[C@H]1[C@H](OC(C)=O)[C@@]2(CO)C(CC1(C)C)C1=CCC3[C@@]4(C)CCC(O[C@@H]5O[C@H](C(=O)O)[C@@H](O[C@@H]6O[C@H](CO)[C@@H](O)[C@H](O)[C@H]6O)[C@H](O)[C@H]5O[C@@H]5O[C@H](CO)[C@@H](O)[C@H](O)[C@H]5O)[C@](C)(CO)C4CC[C@@]3(C)[C@]1(C)C[C@H]2O.C/C=C(\C)C(=O)O[C@H]1[C@H](OC(C)=O)[C@@]2(CO)C(CC1(C)C)C1=CCC3[C@@]4(C)CCC(O[C@@H]5O[C@H](C(=O)O)[C@@H](O[C@@H]6O[C@H](CO)[C@@H](O)[C@H](O)[C@H]6O)[C@H](O)[C@H]5O[C@@H]5O[C@H](CO)[C@@H](O)[C@H](O)[C@H]5O)[C@](C)(CO)C4CC[C@@]3(C)[C@]1(C)C[C@H]2O (some centres undefined),0.3 ± 0.096
3,CC(C)NC(=N)NC(=N)Nc1ccc(Cl)cc1,-0.293 ± 0.099
4,N=C(N)NC(=N)NCCc1ccccc1,-1.85 ± 0.1
5,N=C(NCCCCCCNC(=N)NC(=N)Nc1ccc(Cl)cc1)NC(=N)Nc1ccc(Cl)cc1,-3.36 ± 0.16
6,CN(C)c1cnccn1,0.284 ± 0.5
7,CC[C@H]1OC(=O)C[C@@H](O)[C@H](C)[C@@H](O[C@@H]2O[C@H](C)[C@@H](O)[C@H](N(C)C)[C@H]2O)[C@@H](CCN2C[C@H](C)C[C@H](C)C2)C[C@@H](C)C(=O)/C=C/C(C)=C/[C@@H]1CO[C@@H]1O[C@H](C)[C@@H](O)[C@@H](OC)[C@H]1OC,0.2667 ± 0.0014
8,CCCNC(C)C(=O)Nc1ccccc1C (centres undefined),-0.507 ± 1.1
9,CC(C)[C@H](N)C(=O)OCC(CO)OCn1cnc2c(=O)nc(N)[nH]c21 (some centres undefined),1.37 ± 0.77
10,N#Cc1ccc2[nH]cc(CCCCN3CCN(c4ccc5oc(C(N)=O)cc5c4)CC3)c2c1,-0.383 ± 0.58
11,CCN(CC)C(=O)N1CCN(C)CC1,1.02 ± 0.63
12,CCOCCOc1ccccc1C(N)=O,1.14 ± 0.52
13,Cc1c2oc3c(C)ccc(C(=O)N[C@@H]4C(=O)N[C@H](C(C)C)C(=O)N5CCC[C@H]5C(=O)N(C)CC(=O)N(C)[C@@H](C(C)C)C(=O)O[C@@H]4C)c3nc-2c(C(=O)N[C@@H]2C(=O)N[C@H](C(C)C)C(=O)N3CCC[C@H]3C(=O)N(C)CC(=O)N(C)[C@@H](C(C)C)C(=O)O[C@@H]2C)c(N)c1=O,-4.48 ± 0.4
14,CO[C@H]1C[C@H](O[C@@H]2/C(C)=C/C[C@@H]3C[C@@H](C[C@]4(CC[C@H](C)[C@@H](C5CCCCC5)O4)O3)OC(=O)[C@@H]3C=C(C)/C(=N/O)[C@H]4OC/C(=C\C=C\[C@@H]2C)[C@]43O)O[C@@H](C)[C@@H]1O,0.0124 ± 0.37
15,CN(C)CCc1c[nH]c2ccc(C[C@H]3COC(=O)N3)cc12,0.529 ± 0.45
16,CCC(=O)O[C@H](CC(=O)O)C[N+](C)(C)C,-0.676 ± 0.16
17,C[C@]12CCC(=O)C=C1CC[C@@H]1[C@@H]2[C@@H](O)C[C@@]2(C)[C@H]1CC[C@]2(O)C(=O)COP(=O)(O)O,1.06 ± 0.71
18,NCCc1cc[nH]n1,-0.155 ± 0.3
19,CCCCCCOC(=O)NC(=N)c1ccc(NCc2nc3cc(C(=O)N(CCC(=O)OCC)c4ccccn4)ccc3n2C)cc1,0.662 ± 0.54
20,Cc1ncc(COP(=O)([O-])[O-])c(CN(CCN(CC(=O)O)Cc2c(COP(=O)([O-])O)cnc(C)c2O)CC(=O)O)c1O.[Mn].[Na+].[Na+].[Na+],0.342 ± 0.21
21,CCCOc1ccc2[nH]c(NC(=O)OC)nc2c1,0.108 ± 0.53
22,CCCCC(=O)O[C@]1(C(=O)CO)[C@@H](C)C[C@H]2[C@@H]3CCC4=CC(=O)C=C[C@]4(C)[C@@]3(F)[C@@H](O)C[C@@]21C,-0.0902 ± 0.67
23,O=C1CN2Cc3c(ccc(Cl)c3Cl)N=C2N1,1.01 ± 0.66
24,C[C@]12CC[C@@H]3c4ccc(O)cc4CC[C@H]3[C@@H]1C[C@@H](O)[C@@H]2O,-0.347 ± 0.41
25,C[C@]12CC[C@@H]3c4ccc(O)cc4CC[C@H]3[C@@H]1CC[C@@H]2O,-0.551 ± 0.072
26,C[C@]12CC[C@@H]3c4ccc(O)cc4C[C@@H](CCCCCCCCC[S+]([O-])CCCC(F)(F)C(F)(F)F)[C@H]3[C@@H]1CC[C@@H]2O (some centres undefined),-2.25 ± 2.2
27,N=C(N)NS(=O)(=O)c1ccc(N)cc1,-0.417 ± 0.81

row,SMILES,mitochondrial oxygen consumption rate normalised
1,O=C[C@H](O)[C@@H](O)[C@H](O)CO,-0.552 ± 0.11
2,Cc1cc(C(C)(C)CC(C)(C)C)ccc1OCCOCC[N+](C)(C)Cc1ccccc1,-5.95 ± 0.082
3,CC(C)(C)CC(C)(C)c1ccc(OCCOCC[N+](C)(C)Cc2ccccc2)cc1,-6.2 ± 0.063
4,CO[C@H]1C[C@@H]2CC[C@@H](C)[C@@](O)(O2)C(=O)C(=O)N2CCCC[C@H]2C(=O)O[C@H]([C@H](C)C[C@@H]2CC[C@@H](OCCO)[C@H](OC)C2)CC(=O)[C@H](C)/C=C(\C)[C@@H](O)[C@@H](OC)C(=O)[C@H](C)C[C@H](C)/C=C/C=C/C=C/1C,-1.07 ± 0.18
5,C(=C\c1ccccc1)/CN1CCN(C(c2ccccc2)c2ccccc2)CC1,-0.167 ± 0.011
6,COc1ccc2cc(CCC(C)=O)ccc2c1,0.808 ± 0.11
7,O=C(Nc1ccccc1)c1ccccc1O,-0.209 ± 0.021
8,CC1CCCC(C)N1 (centres undefined),-0.441 ± 0.17
9,O=C(CCCCCCCC(=O)NCCO)NCCO,-0.567 ± 0.53
10,Cn1nnnc1SCC1=C(C(=O)O)N2C(=O)[C@@H](NC(=O)[C@H](O)c3ccccc3)[C@H]2SC1,0.376 ± 0.31
11,COCCCOc1ccnc(C[S+]([O-])c2nc3ccccc3[nH]2)c1C (centres undefined),0.0779 ± 0.21
12,CCN(CC)CCOC(=O)C(Cc1cccc2ccccc12)CC1CCCO1 (centres undefined),-0.531 ± 1.6
13,O=C(O)c1cc(O)c2c(c1)[C@H]([C@H]1c3cc(C(=O)O)cc(O)c3C(=O)c3c(O[C@@H]4O[C@H](CO)[C@@H](O)[C@H](O)[C@H]4O)cccc31)c1cccc(O[C@@H]3O[C@H](CO)[C@@H](O)[C@H](O)[C@H]3O)c1C2=O,0.905 ± 0.018
14,CCCCC(=O)OCC(=O)[C@]1(O)Cc2c(O)c3c(c(O)c2[C@@H](O[C@H]2C[C@H](NC(=O)C(F)(F)F)[C@H](O)[C@H](C)O2)C1)C(=O)c1c(OC)cccc1C3=O [valrubicin],-0.0886 ± 0.77
15,COc1cccc2c1C(=O)c1c(O)c3c(c(O)c1C2=O)C[C@@](O)(C(=O)CO)C[C@@H]3O[C@H]1C[C@H](N)[C@@H](O)[C@H](C)O1,-2.82 ± 0.22
16,Cn1nnnc1SCC1=C(C(=O)O)N2C(=O)[C@@H](NC(=O)[C@H](OC=O)c3ccccc3)[C@H]2SC1,0.0513 ± 0.34
17,CC(C)NCC(O)COc1cccc2ccccc12 (racemic),-0.291 ± 0.42
18,CC[n+]1c(-c2ccccc2)c2cc(N)ccc2c2ccc(N)cc21,-2.32 ± 0.27
19,CS(=O)(=O)Nc1ccc([N+](=O)[O-])cc1Oc1ccccc1,0.196 ± 0.72
20,COc1cc(NS(C)(=O)=O)ccc1Nc1c2ccccc2nc2ccccc12,-2.77 ± 0.43
21,CC(=O)Oc1c(C)c(C)c2c(c1C)CCC(C)(CCCC(C)CCCC(C)CCCC(C)C)O2 (stereo not drawn) [alpha-TOCHOPHERYL ACETATE],-0.281 ± 0.21
22,O=C1c2ccccc2C(=O)C1c1ccc(Cl)cc1,0.0788 ± 0.46
23,CC(O)C(=O)[O-].[Na+] (centres undefined),1.11 ± 0.92
24,CC(=O)Nc1ccc(S(=O)(=O)Nc2ccc([N+](=O)[O-])cc2)cc1,1.45 ± 0.4
25,NCCCS(=O)(=O)O,-0.855 ± 0.32
26,C#CCC(Cc1cnc2nc(N)nc(N)c2n1)c1ccc(C(=O)N[C@@H](CCC(=O)O)C(=O)O)cc1 (some centres undefined) [Pralatrexate],0.0598 ± 0.75
27,Nc1ccc(S(=O)(=O)O)cc1.Nc1ccc(S(=O)(=O)O)cc1.[Zn],1.04 ± 0.43

row,SMILES,mitochondrial oxygen consumption rate normalised
1,C[C@@H]1O[C@@H](OC[C@H]2O[C@@H](Oc3c(-c4ccc(OCCO)c(OCCO)c4)oc4cc(OCCO)cc(O)c4c3=O)[C@H](O)[C@@H](O)[C@@H]2O)[C@H](O)[C@H](O)[C@H]1O,-0.575 ± 0.55
2,CC(C)CCC[C@@H](C)[C@H]1CC[C@H]2[C@@H]3CC=C4C[C@@H](O)CC[C@]4(C)[C@H]3CC[C@]12C,-0.87 ± 0.089
3,O=C(c1cccnc1)N1CCOCC1,-0.217 ± 0.94
4,COc1cc(NS(=O)(=O)c2ccc(N)cc2)ncn1,0.47 ± 0.61
5,NCC(O)CC(=O)O (centres undefined),-0.332 ± 0.83
6,CN1C(=O)CC(C)(c2ccccc2)C1=O (centres undefined),-0.314 ± 0.74
7,CCCCOc1ccc(OCCCN2CCOCC2)cc1,-0.434 ± 0.23
8,CCCCOc1ccc(CC(=O)NO)cc1,-0.625 ± 0.84
9,CCCCCCCCCc1ccc(OCCOCCOCCOCCOCCOCCOCCOCCOCCO)cc1,-3.66 ± 0.45
10,CC(=O)Nc1ncc([N+](=O)[O-])s1,0.857 ± 0.27
11,CC(=O)Oc1ccccc1C(=O)O,0.27 ± 0.45
12,CC(=O)Oc1ccccc1C(=O)Nc1ncc([N+](=O)[O-])s1,-2.45 ± 0.1
13,CN(C)[C@@H]1C(O)=C(C(N)=O)C(=O)[C@@]2(O)C(O)=C3C(=O)c4c(O)cccc4[C@@](C)(O)[C@H]3[C@H](O)[C@@H]12,0.305 ± 0.067
14,Cn1c(=O)c2[nH]c(Br)nc2n(C)c1=O,0.142 ± 0.29
15,O=C(CCBr)N1CCN(C(=O)CCBr)CC1 [Pipobroman],-0.527 ± 1.4
16,O=C(CCBr)N1CCN(C(=O)CCBr)CC1,1.32 ± 1.1
17,CCC1(C)OC(=O)N(C)C1=O (centres undefined),0.0479 ± 0.05
18,CN1C(C(=O)Nc2ccccn2)=C(O)c2sc(Cl)cc2S1(=O)=O,-0.183 ± 0.66
19,Oc1c(I)cc(I)c2cccnc12,0.968 ± 0.98
20,O=[N+]([O-])c1ccc(O)c2ncccc12,-2.21 ± 0.14
21,Oc1ccc(Cl)c2cccnc12,0.469 ± 0.61
22,CCCCCCCC/C=C\CCCCCCCC(=O)O.NCCO,-0.00915 ± 0.76
23,CC[C@H]1OC(=O)[C@H](C)[C@@H](O[C@H]2C[C@@](C)(OC)[C@@H](O)[C@H](C)O2)[C@H](C)[C@@H](O[C@@H]2O[C@H](C)C[C@H](N(C)C)[C@H]2O)[C@](C)(O)C[C@@H](C)[C@@H]2N[C@@H](COCCOC)O[C@H]([C@H]2C)[C@]1(C)O,-0.149 ± 0.29
24,CC[C@@]1(O)C(=O)OCc2c1cc1n(c2=O)Cc2cc3c(CN(C)C)c(O)ccc3nc2-1,-4.46 ± 0.19
25,CCc1c2c(nc3ccc(OC(=O)N4CCC(N5CCCCC5)CC4)cc13)-c1cc3c(c(=O)n1C2)COC(=O)[C@]3(O)CC,-1.11 and -2.18
